# About 83,000 compounds went through this panel and 20% of them were active in at least one assay; those are over-represented in the sample as a whole.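 Step 1: grow cells in 96-well plates. Step 2: add test compound at a single concentration. Step 3: incubate 48 h. Step 4: record percent growth.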 A number with no mark means an inactive call. Calls of active or inactive are those of the source. The calls were made as follows: active = growth percent below 10; inactive = the rest.
# Test system: OVCAR-8 ovarian
# Assay: NCI-60 one-dose screen, 48 h (100 = growth as untreated, 0 = no growth, -100 = all killed)
# Conditions: 10 µM unless noted
row,SMILES,growth
1,CN(C)c1ccc(C2Nc3ccccc3-n3cccc32)cc1 (configuration not stated),94.5%
2,Nc1nc2c(c3ncccc13)C(c1cccc(Br)c1)Cc1ncccc1-2 (configuration not stated),26.6%
3,O=[N+]([O-])c1cccc(-c2nc3sccn3c2-c2ccnc(NCCCNS(=O)(=O)c3ccc(F)cc3)n2)c1,3.44% (active)
4,COc1ccc(-n2c(C)nc3c(c(C)nn3-c3ccccc3)c2=O)cc1,6.61% (active)
5,COc1ccc(-n2cc(-c3ccccc3)c3c(SCC(=O)N/N=C/c4ccc([N+](=O)[O-])cc4)ncnc32)cc1,103%
6,Nc1c(C(=O)Nc2ccccc2)sc2nc3c(cc12)CN(CCc1ccccc1)CC3,99.7%
7,CCOC(=O)c1c2ncccc2n2c(=O)n(-c3ccc(Cl)cc3)nnc12,57.1%
8,CCN(CC)CCCC(C)Nc1ccnc2c(OC)cccc12 (configuration not stated),106%
9,OC(c1cccc(C(F)(F)F)c1)c1cnccc1NC1CCCCCC1 (configuration not stated),58.2%
10,NC(=S)N/N=C/c1cc(-c2cccc(N)c2)ccn1,21.6%
11,COc1ccc(CCN2CCCn3c2nc2ccccc2c3=O)cc1,28.8%
12,O=C(/C=C\c1cccc([N+](=O)[O-])c1)c1ccccc1,74.1%
13,CCOC(=O)C(Cc1cc(I)c(O)c(I)c1)NC(=O)c1ccccc1 (configuration not stated),97.7%
14,COc1cc(C#N)cc(OC)c1OCCN(CCOc1c(OC)cc(C#N)cc1OC)S(=O)(=O)c1ccc(C)cc1,54.1%
15,CN1CCN(Cc2ccc(NC(=O)c3cncc(C#Cc4cncc5nccnc45)c3)cc2C(F)(F)F)CC1,62.1%
16,Nc1nc(-c2ccc(F)cc2)cc(-c2cnn(-c3ccccc3)n2)n1,100%
17,CC(=O)C1=C(O)C=C2Oc3c(C(=O)/C=C/c4ccccc4)c(O)c(C)c(O)c3[C@]2(C)C1=O,14%
18,COc1ccc(C/C(C)=C(\c2ccc(OCCN3CCCCCC3)cc2)c2ccc(OC(=O)C3CCCCC3)cc2)cc1,68.9%
19,O=[N+]([O-])c1cccc(-c2nc3sccn3c2-c2ccnc(NCCCNS(=O)(=O)c3ccc(Br)cc3)n2)c1,28.2%

row,SMILES,growth
1,CCOC(=O)/C=C/C(=O)[C@H](CC(C)C)NC(=O)[C@H](Cc1ccccc1)NC(=O)OCc1ccccc1,72.8%
2,Cc1cc2cc3cc(C)c(N(C)C)cc3nc2cc1N(C)C,22.5%
3,C=C1CCC2C3(C)COC(C)(C)OC3CCC2(C)C1C/C=C1/C(=O)OCC1OC(C)=O (configuration not stated),-5.77% (active)
4,C=C1CC2(OC1=O)C(=O)N(CCCCCCCCCCCCN1C(=O)C3(CC(=C)C(=O)O3)c3ccccc31)c1ccccc12 (configuration not stated),57%
5,O=C1c2cccnc2C(=O)c2c1c(C(=O)OCCN1CCCCC1)c1ccccn21,-58.2% (active)
6,COc1ccccc1N1CCN(CCn2c(=O)c3c(c4ccccc4n3C)n(C)c2=O)CC1,85%
7,CCOC(=O)c1c2c(n3ccc(NC(=O)CCN4CCOCC4)cc13)C(=O)c1ncccc1C2=O,48%
8,Cc1cc(=O)oc2cc(Oc3nc(-c4cccs4)cn4c(-c5cccs5)cnc34)ccc12,52.5%
9,CC(C)[C@@H]1CC[C@]2(C(=O)NCCCCN=C(N)N)CC[C@]3(C)[C@H](CC[C@@H]4[C@@]5(C)CCC(=O)C(C)(C)[C@@H]5CC[C@]43C)[C@@H]12,70.2%
10,Oc1cc(O)c2c(=S)cc(-c3ccc(Cl)cc3)oc2c1,35%
11,COc1ccc(-c2cn3c(-c4ccc(OC)cc4)cnc3c(Oc3ccc4c(C)cc(=O)oc4c3)n2)cc1,26.3%
12,CN1CCN(Cc2ccc(NC(=O)c3[nH]ncc3Nc3ccnc4ccsc34)cc2)CC1,21.5%
13,Nc1nc2ccc(-c3nc4ccc5[nH]ncc5c4c4c3CCC4)cc2s1,28.6%
14,Oc1ccc2c(=S)cc(-c3ccc(Br)cc3)oc2c1O,-6.62% (active)
15,Clc1cccc(Nc2nc(Nc3cnc4ccccc4c3)c3[nH]cnc3n2)c1,75.6%
16,COc1ccc(-c2cc(NC(=O)Nc3ccc(O)cc3)no2)cc1,90.1%
17,CC(=O)CC(C)(C)c1ccc(Cl)cc1,101%
18,O=C1C2CC=CCC2C(=O)N1CNc1ccc(Cl)cc1 (configuration not stated),110%
19,CN1CCN(Cc2ccc(NC(=O)c3[nH]ncc3Nc3ncnc4c3CCC4)cc2)CC1,11.9%

# Test system: OVCAR-5 ovarian
# Assay: as above
# Conditions: 10 µM unless noted
row,SMILES,growth
1,CN(C)c1ccc(C2Nc3ccccc3-n3cccc32)cc1 (configuration not stated),72%
2,Nc1nc2c(c3ncccc13)C(c1cccc(Br)c1)Cc1ncccc1-2 (configuration not stated),50.6%
3,O=[N+]([O-])c1cccc(-c2nc3sccn3c2-c2ccnc(NCCCNS(=O)(=O)c3ccc(F)cc3)n2)c1,59.1%
4,COc1ccc(-n2c(C)nc3c(c(C)nn3-c3ccccc3)c2=O)cc1,30.6%
5,COc1ccc(-n2cc(-c3ccccc3)c3c(SCC(=O)N/N=C/c4ccc([N+](=O)[O-])cc4)ncnc32)cc1,99.2%
6,Nc1c(C(=O)Nc2ccccc2)sc2nc3c(cc12)CN(CCc1ccccc1)CC3,99%
7,CCOC(=O)c1c2ncccc2n2c(=O)n(-c3ccc(Cl)cc3)nnc12,67.7%
8,CCN(CC)CCCC(C)Nc1ccnc2c(OC)cccc12 (configuration not stated),102%
9,OC(c1cccc(C(F)(F)F)c1)c1cnccc1NC1CCCCCC1 (configuration not stated),79.8%
10,NC(=S)N/N=C/c1cc(-c2cccc(N)c2)ccn1,46.1%
11,COc1ccc(CCN2CCCn3c2nc2ccccc2c3=O)cc1,41.6%
12,O=C(/C=C\c1cccc([N+](=O)[O-])c1)c1ccccc1,111%
13,CCOC(=O)C(Cc1cc(I)c(O)c(I)c1)NC(=O)c1ccccc1 (configuration not stated),96.1%
14,COc1cc(C#N)cc(OC)c1OCCN(CCOc1c(OC)cc(C#N)cc1OC)S(=O)(=O)c1ccc(C)cc1,108%
15,CN1CCN(Cc2ccc(NC(=O)c3cncc(C#Cc4cncc5nccnc45)c3)cc2C(F)(F)F)CC1,36.4%
16,Nc1nc(-c2ccc(F)cc2)cc(-c2cnn(-c3ccccc3)n2)n1,110%
17,CC(=O)C1=C(O)C=C2Oc3c(C(=O)/C=C/c4ccccc4)c(O)c(C)c(O)c3[C@]2(C)C1=O,78.7%
18,COc1ccc(C/C(C)=C(\c2ccc(OCCN3CCCCCC3)cc2)c2ccc(OC(=O)C3CCCCC3)cc2)cc1,81.9%
19,O=[N+]([O-])c1cccc(-c2nc3sccn3c2-c2ccnc(NCCCNS(=O)(=O)c3ccc(Br)cc3)n2)c1,114%
20,CCOC(=O)/C=C/C(=O)[C@H](CC(C)C)NC(=O)[C@H](Cc1ccccc1)NC(=O)OCc1ccccc1,90.8%

row,SMILES,growth
1,Cc1cc2cc3cc(C)c(N(C)C)cc3nc2cc1N(C)C,53.9%
2,C=C1CCC2C3(C)COC(C)(C)OC3CCC2(C)C1C/C=C1/C(=O)OCC1OC(C)=O (configuration not stated),38.3%
3,C=C1CC2(OC1=O)C(=O)N(CCCCCCCCCCCCN1C(=O)C3(CC(=C)C(=O)O3)c3ccccc31)c1ccccc12 (configuration not stated),99.9%
4,O=C1c2cccnc2C(=O)c2c1c(C(=O)OCCN1CCCCC1)c1ccccn21,-27.8% (active)
5,COc1ccccc1N1CCN(CCn2c(=O)c3c(c4ccccc4n3C)n(C)c2=O)CC1,111%
6,C/C(=C(/c1ccc(O)cc1)c1ccc(OCCN(C)C)cc1)c1ccccc1,87.6%
7,CCOC(=O)c1c2c(n3ccc(NC(=O)CCN4CCOCC4)cc13)C(=O)c1ncccc1C2=O,88.9%
8,Cc1cc(=O)oc2cc(Oc3nc(-c4cccs4)cn4c(-c5cccs5)cnc34)ccc12,93.8%
9,CC(C)[C@@H]1CC[C@]2(C(=O)NCCCCN=C(N)N)CC[C@]3(C)[C@H](CC[C@@H]4[C@@]5(C)CCC(=O)C(C)(C)[C@@H]5CC[C@]43C)[C@@H]12,97.4%
10,Oc1cc(O)c2c(=S)cc(-c3ccc(Cl)cc3)oc2c1,60.3%
11,COc1ccc(-c2cn3c(-c4ccc(OC)cc4)cnc3c(Oc3ccc4c(C)cc(=O)oc4c3)n2)cc1,88%
12,CN1CCN(Cc2ccc(NC(=O)c3[nH]ncc3Nc3ccnc4ccsc34)cc2)CC1,18.1%
13,Nc1nc2ccc(-c3nc4ccc5[nH]ncc5c4c4c3CCC4)cc2s1,47.6%
14,Oc1ccc2c(=S)cc(-c3ccc(Br)cc3)oc2c1O,67.9%
15,Clc1cccc(Nc2nc(Nc3cnc4ccccc4c3)c3[nH]cnc3n2)c1,89.3%
16,COc1ccc(-c2cc(NC(=O)Nc3ccc(O)cc3)no2)cc1,82.9%
17,CC(=O)CC(C)(C)c1ccc(Cl)cc1,95.7%
18,O=C1C2CC=CCC2C(=O)N1CNc1ccc(Cl)cc1 (configuration not stated),87.6%
19,CN1CCN(Cc2ccc(NC(=O)c3[nH]ncc3Nc3ncnc4c3CCC4)cc2)CC1,-0.195% (active)
